Results filed as inconclusive are left out. Activity calls are given as the source filed them. Unless noted, no rule for the calls is given here.
How the values were obtained:
[1] = qHTS profiling for inhibitors of Plasmodium falciparum (3D7) proliferation (AID 743322);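 also: infected erythrocytes exposed to compound for 72 h before lysis; 100% = DMSO vehicle wells and 0% = 0.29 µM artemisinin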; conditions: P. falciparum 3D7 proliferation; at 28.7 µM (top of the series)
Procedure, shortened: (§1)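 Erythrocytes infected with P. falciparum (0.3% parasitemia, 2.5% hematocrit) incubated with compounds 72 h at 37 C, 5% CO2. Lysis with saponin/Triton buffer containing SYBR Green I, overnight at room temperature in the dark; DNA fluorescence (485/535 nm) normalised to 0.29 uM artemisinin and DMSO.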

[2] = qHTS profiling for inhibitors of Plasmodium falciparum (DD2) proliferation (AID 743323); conditions: lower = more inhibition; at 28.7 µM (top of the series)
Procedure, shortened: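 1536-well qHTS; infected RBCs 0.3% parasitemia/2.5% Hct final; cpd 72 h 37 C 5% CO2; lysis buffer + SYBR Green I, o/n RT dark; FI 485/535; norm. to 0.29 uM artemisinin and DMSO, plate-stack corrected.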

[3] = qHTS profiling for inhibitors of Plasmodium falciparum (HB3) proliferation (AID 743324; active = well fitted curve in the direction sought with a large enough effect; an effect the other way counts as inactive or inconclusive;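 also: 100% = DMSO vehicle wells and 0% = artemisinin-treated control wells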); conditions: Plasmodium falciparum HB3 blood-stage proliferation; at 28.7 µM (top of the series)
Procedure, shortened: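 P. falciparum HB3 grown in erythrocytes (0.3% parasitemia, 2.5% hematocrit final) with compound for 72 h at 37 C, 5% CO2. Parasite DNA detected by SYBR Green after saponin/triton lysis overnight; normalized to 0.29 uM artemisinin and DMSO.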

[4] = qHTS profiling of the MIPE4 collection as inhibitors of Plasmodium falciparum (3D7) proliferation (AID 743344);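 also: scaled between DMSO vehicle wells and 0.29 µM artemisinin as full inhibition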; conditions: P. falciparum 3D7 in erythrocytes, SYBR Green DNA fluorescence, 72 h; at 28.5 µM (top of the series) unless noted
Procedure, shortened: as §1

[5] = qHTS profiling of the MIPE4 collection as inhibitors of Plasmodium falciparum (DD2) proliferation (AID 743345); conditions: P. falciparum Dd2 in erythrocytes, SYBR Green DNA, 72 h; at 28.5 µM (top of the series) unless noted
Procedure, shortened: as §1

[6] = qHTS profiling of the MIPE4 collection as inhibitors of Plasmodium falciparum (DD2) proliferation (Rep 2) (AID 743346); conditions: P. falciparum Dd2 in erythrocytes, SYBR Green DNA, 72 h; at 28.5 µM (top of the series) unless noted
Procedure, shortened: as §1

[7] = qHTS profiling of the MIPE4 collection as inhibitors of Plasmodium falciparum (HB3) proliferation (AID 743347);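 also: plate controls were DMSO vehicle wells for no effect and artemisinin wells for full effect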; conditions: P. falciparum HB3 in erythrocytes, SYBR Green DNA, 72 h; at 28.5 µM (top of the series) unless noted
Procedure, shortened: as §1

[8] = High-throughput drug toxicity screening in the BPDCN cell line Gen2.2 (AID 1224824); conditions: Gen2.2 BPDCN cells; at 45.8 µM (top of the series) unless noted;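 also: cells exposed to compounds for 48 h before reading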
Procedure, shortened: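 Gen2.2 cells, 500 per well in phenol red-free RPMI with 10% FBS, exposed to compounds 48 h at 37 C, 5% CO2; viability by CellTiter-Glo luminescence. Percent activity scaled to DMSO (100%) and 9.2 uM bortezomib final (0%).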

[9] = High-throughput drug toxicity screening in the BPDCN cell line Cal-1 (AID 1224825); conditions: Cal-1 BPDCN cell viability, qHTS; at 45.8 µM (top of the series) unless noted
Procedure, shortened: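 Cal-1 cells, 500 per well in phenol-red-free RPMI with 10% FBS, exposed to compounds for 48 hours at 37C, 5% CO2. Viability read by CellTiter-Glo luminescence; percent activity normalized to DMSO (100%) and 9.2 uM bortezomib final (0%).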

[10] = qHTS assay for measurement of the activity of small molecule inhibitors on Zika virus induced Caspase-3 activity in human iPSC derived neural progenitor cells (hNPCs) (AID 1224857; active = well fitted curve in the direction sought with a large enough effect; an effect the other way counts as inactive or inconclusive; also: nearly all actives have a fitted effect of over 65% in size; also: potency is read from the fitted curve at half-maximal effect)
Procedure, shortened: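 Caspase-3/7 induction by a 6-hour ZIKV infection was quantified with a luminescent Caspase-Glo 3/7 reagent incubated 30 minutes at room temperature. Compounds were preincubated with hNPCs for 1 hour; inhibition was calculated against uninfected and infected control wells.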

Row | Structure (SMILES) | remaining parasite growth % (stronger effect = lower value) [1] [%] | activity, percent of control [2] [%] | remaining proliferation (% of control), lower = more inhibition [3] [%] | parasite growth, % of DMSO control [4] [%] | parasite growth remaining, % of DMSO control (lower = more inhibition) [5] [%] | parasite growth, % of control (lower = inhibition) [6] [%] | growth, % of control [7] [%] | cell viability, % of control (lower = more cytotoxic) [8] [%] | viability (% of control) [9] [%] | Potency [10]
1 | Cc1ccc(C(N)=O)cc1Nc1nccc(-c2cn(C(C)C)c3cnccc23)n1 | -1.17 | 0.145 | -1.54 | 5.53 | 6.53 | 7.77 | 3.05 | 4.31 | 3.01 | inactive
2 | Cc1cccc(C=NNc2cc(N3CCOCC3)nc(OCCc3ccccn3)n2)c1 | 3.29 | 8.46 | 1.85 | 5.56 | 15.2 | 11.8 | 4.79 | 60.1 | 63.7 | inactive
3 | O=C(Nc1cc(C(F)(F)F)cc(C(F)(F)F)c1)c1cc(Cl)ccc1O | -1.15 | 0.0029 | -0.617 | 5.26 | 6.62 | 14.1 | 5.57 | 7.43 | 2.38 | inactive
4 | COc1cc(OC2CCN(C)CC2)ccc1Nc1ncc2c(n1)n(C1CCCC1)c(=O)n2C | 9.94 | 3.56 | 1.94 | 9.89 | 9.37 | 18.2 | 7.29 | 6.18 | 3.73 | inactive
5 | CC(=O)c1c(C)c2cnc(Nc3ccc(N4CCNCC4)cn3)nc2n(C2CCCC2)c1=O | 0.348 | 4.74 | 0.446 | 5.54 | 6.84 | 9.82 | 2.45 | 8.1 | 3.89 | inactive
6 | CNC(=O)c1cc(Oc2ccc(NC(=O)Nc3cc(C(C)(C)C)nn3-c3ccc4ncccc4c3)c(F)c2)ccn1 | 26.7 | 73.3 | 24.1 | 5.7 | 15.5 | 10.2 | 9.48 | 5.59 | 7 | inactive
7 | C[C@@H](Oc1cc(-n2cnc3ccc(CN4CCN(C)CC4)cc32)sc1C(N)=O)c1ccccc1C(F)(F)F | -0.0099 | 3.25 | 1.38 | 6.16 | 7.2 | 13.9 | 6.6 | 3.33 | 3.46 | inactive
8 | COCCn1c2c([n+](Cc3cnccn3)c1C)C(=O)c1ccccc1C2=O | -1.59 | -0.193 | -1.98 | 9.02 | 6.3 | 11.6 | 6.61 | 9.73 | 3.5 | 418 nM (active)
9 | NC(=O)c1c(OCc2c(F)cc(Br)cc2F)nsc1NC(=O)NCCCCN1CCCC1 | -0.239 | 17.3 | 2.02 | 47.5 | 74.6 | 42.1 | 5.84 | 24.4 | 4.13 | inactive
10 | Nc1nccc(Oc2ccc(NC(=O)c3c[nH]cc(-c4ccc(F)cc4)c3=O)cc2F)c1Cl | 7.57 | 18.6 | 1.21 | 4.72 | 50.4 | 8.39 | 6.32 | 7.66 | 5.21 | inactive
